ChEMBL document CHEMBL1201862, “PubChem BioAssay data set” (2004)
The whole screen tested about 400,000 compounds, of which about 2,100 (0.53%) were called active. About 14% were inconclusive and are not listed. No rule for the calls is given here. Only a selection was taken, and actives are over-represented in it overall.

biological target: Ataxin-2 (Homo sapiens) (UniProt Q99700); assay: qHTS for Inhibitors of ATXN expression.; assay type: functional
Sequence (Q99700 whole entry): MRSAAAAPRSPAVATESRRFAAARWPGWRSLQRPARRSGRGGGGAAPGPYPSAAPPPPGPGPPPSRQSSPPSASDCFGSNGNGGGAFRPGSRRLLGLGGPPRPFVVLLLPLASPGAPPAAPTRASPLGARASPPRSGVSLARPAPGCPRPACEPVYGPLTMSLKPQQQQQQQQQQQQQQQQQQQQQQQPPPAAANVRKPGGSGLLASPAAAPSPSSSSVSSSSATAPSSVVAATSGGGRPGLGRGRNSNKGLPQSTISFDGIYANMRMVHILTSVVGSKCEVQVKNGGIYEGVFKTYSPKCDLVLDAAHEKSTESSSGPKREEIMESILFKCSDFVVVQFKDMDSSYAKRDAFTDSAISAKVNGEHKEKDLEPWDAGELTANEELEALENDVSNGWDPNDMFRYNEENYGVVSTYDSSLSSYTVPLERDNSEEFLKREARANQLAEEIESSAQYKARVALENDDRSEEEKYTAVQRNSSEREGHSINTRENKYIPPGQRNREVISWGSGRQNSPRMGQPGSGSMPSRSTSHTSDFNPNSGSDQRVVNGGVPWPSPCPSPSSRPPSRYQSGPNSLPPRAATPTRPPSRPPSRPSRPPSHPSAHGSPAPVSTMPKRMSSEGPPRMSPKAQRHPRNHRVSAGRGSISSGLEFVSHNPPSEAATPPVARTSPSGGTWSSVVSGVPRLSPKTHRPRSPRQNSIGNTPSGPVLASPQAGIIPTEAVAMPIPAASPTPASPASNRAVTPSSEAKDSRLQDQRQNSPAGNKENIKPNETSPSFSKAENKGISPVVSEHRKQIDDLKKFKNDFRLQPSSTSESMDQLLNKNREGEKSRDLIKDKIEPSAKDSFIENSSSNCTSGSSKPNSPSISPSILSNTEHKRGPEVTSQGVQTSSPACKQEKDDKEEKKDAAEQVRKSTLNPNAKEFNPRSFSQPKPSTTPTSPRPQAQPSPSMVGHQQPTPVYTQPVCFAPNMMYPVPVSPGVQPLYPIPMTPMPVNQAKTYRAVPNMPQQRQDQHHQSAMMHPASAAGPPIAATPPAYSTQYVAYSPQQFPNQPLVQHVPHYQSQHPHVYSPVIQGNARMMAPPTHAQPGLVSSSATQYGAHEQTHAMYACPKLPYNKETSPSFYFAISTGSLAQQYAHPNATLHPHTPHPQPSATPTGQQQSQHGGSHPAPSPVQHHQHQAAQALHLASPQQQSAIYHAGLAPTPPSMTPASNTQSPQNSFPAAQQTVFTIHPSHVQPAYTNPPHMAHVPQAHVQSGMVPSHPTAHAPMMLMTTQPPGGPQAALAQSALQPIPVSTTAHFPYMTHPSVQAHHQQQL

SMILES	Potency
COc1cccc(CNc2nc(NCc3cccs3)nc3ccsc23)c1	39.8 µM (active)
C=CC[C@H](CC(=O)N(CCO)Cc1ccccc1)C(=O)N[C@H](COC(=O)[C@@H](CC=C)Cc1ccc(F)cc1)Cc1ccccc1	22.4 µM (active)
CCN(CC)CCOc1ccc2c(c1)C(=NNC(=O)c1ccccn1)c1cc(OCCN(CC)CC)ccc1-2	39.8 µM (active)
CC1(C)Cc2c(C#N)c(NCCO)nc(-c3ccco3)c2CO1	inactive
Nc1nc(-c2sc3nc4c(cc3c2N)CCCC4)nc(N2CCOCC2)n1	inactive
C=CCC[C@@H](Cc1ccc(F)cc1)C(=O)OC[C@H](C)NC(=O)[C@H](CC=C)CC(=O)N(CCO)Cc1ccccc1	28.2 µM (active)
Cc1noc(C)c1COC(=O)c1cc(S(=O)(=O)N2CCOCC2)ccc1F	inactive
CC(C)=CCC/C(C)=C/CNC(=O)C[C@H]1C[C@H](C(=O)N2CCOCC2)[C@@]2(CCC3CCCC3)c3[nH]c4cc(CCC(=O)N(C)C)ccc4c3CCN2C1=O	35.5 µM (active)
CN(Cc1ccccc1)S(=O)(=O)c1ccc(OCC(=O)N2CCC(C(N)=O)CC2)cc1	inactive
CN(C)c1ccc(/C=C2\CCCc3c2nc2ccccc2c3C(=O)O)cc1	inactive
Cc1ccc(NC(=O)CSc2nc3ccccc3c(=O)n2CCCC(=O)NCCCN2CCOCC2)cc1	inactive
S=C1SCN(Cc2cccnc2)CN1Cc1cccnc1	13.4 µM (active)
CCn1cc(CN2CCCC(CNS(=O)(=O)c3cccc4cccnc34)C2)cn1 (stereo unspecified)	3.16 µM (active)
COc1cc(-c2nc3ccccn3c2/N=C/c2cccc(OC)c2O)ccc1O	inactive
O=c1oc2ccc3ccccc3c2cc1-c1nc2ccccc2o1	inactive
CNc1nc(-c2cccs2)cc(C(F)(F)F)c1C#N	inactive
Cc1ccc(C(C)C)c(OCC(=O)Nc2ccc3c(c2)nc(CCN2CCCCC2)n3C)c1	39.8 µM (active)
O=C(CSc1nnc(O)n1CCc1ccccc1)NC1CCCC1	inactive
CC(=O)Nc1ccc(CNc2nc(NCCN(C)C)nc3cc(-c4ccccc4)sc23)cc1	31.6 µM (active)
CC(C)Cn1c(N)c(C(=O)COC(=O)c2cc3ccccc3cc2O)c(=O)n(C)c1=O	inactive
Cc1ccc2sc(N(CCCN(C)C)C(=O)c3ccc(S(=O)(=O)N(C)C4CCCCC4)cc3)nc2c1C	25.1 µM (active)
Nc1nc(O)nc(O)c1N=Cc1ccccc1	inactive
COc1cc(CN2CCCC(CO)(Cc3cccc(Cl)c3)C2)cc(OC)c1O (stereo unspecified)	inactive
CC(=O)c1cc2ccc(O)cc2oc1=O	inactive
C[C@H](CO)N1C[C@H](C)[C@@H](CN(C)C(=O)Nc2ccc(C(F)(F)F)cc2)Oc2c(NC(=O)Nc3ccccc3)cccc2C1=O	25.1 µM (active)
CCOc1ccccc1NC(=O)COC(=O)C(Cc1ccccc1)NC(=O)c1ccco1 (stereo unspecified)	inactive

SMILES	Potency
CC1=CC2=NC(=O)/C(=C/c3coc4ccccc4c3=O)C(=N)N2O1	inactive
CCc1cnc(Nc2nc(C(N)Cc3ccc(F)cc3)cs2)nc1 (stereo unspecified)	25.1 µM (active)
CC(C)(C)OC[C@H](NC(=O)c1[nH]cnc1C(=O)Nc1ccccc1F)C(=O)OC(C)(C)C	35.5 µM (active)
C[C@@H]1CN([C@H](C)CO)C(=O)c2cccc(NC(=O)Nc3ccc(C(F)(F)F)cc3)c2O[C@H]1CN(C)S(=O)(=O)c1cccs1	28.2 µM (active)
Cc1c2c(=O)n(-c3nc4ccccc4s3)nc-2cc(O)n1Cc1ccccc1	inactive
CCCCc1c(-c2cccc(Br)c2)ncn1CCc1ccccc1OC	28.2 µM (active)
Cc1nn2c(-c3ccccc3)c(-c3ccccc3)nc2nc1O	inactive
C[C@H]1C(c2ccc(F)cc2)=NN(c2ccccc2)[C@@H]1CO	inactive
FC(F)(F)c1cc(CO[C@@H]2CCCN[C@@H]2c2ccccc2)cc(C(F)(F)F)c1	35.5 µM (active)
CCCCCCCN(c1ccccc1)[C@@H]1C[C@H]2CCCC(=O)N3CC[C@@H](C1)[C@@H]23	35.5 µM (active)
CNC(=O)c1c(NC(=O)c2ccc(S(=O)(=O)N3CCCC(C)C3)cc2)sc2c1CCC2 (stereo unspecified)	inactive
CCN(CC)c1ccc2c(C)c(CO)c(=O)oc2c1	inactive
Cc1cc(N2CCOCC2)nc2ccc(NC(=O)CCC(=O)N3CCCC(C)C3)cc12 (stereo unspecified)	inactive
Cc1ccc(O)c(Nc2c3ccccc3nc3ccccc23)c1	inactive
CC(/C=C(\O)c1ccc(Br)cc1)=N/NC(=O)c1ccccc1	inactive
COc1ccc2nc(N3CCC(C)CC3)c(C#N)cc2c1	inactive
CCc1cc(=O)oc2c(CNCc3ccc(OC)cc3OC)c(O)c(Cl)cc12	inactive
O=C(Nc1ccc(N2CCOCC2)cc1)c1cccc(S(=O)(=O)N2CCCCCC2)c1	inactive
COCC(C)n1c(SCc2ccc(C(=O)OC)cc2)nc2ccccc2c1=O (stereo unspecified)	inactive
COC(=O)c1cccc(OCCCN2CCC(C(O)(c3ccccc3)c3ccccc3)CC2)c1	35.5 µM (active)
Cc1nc2ccccc2nc1OCC(=O)Nc1ccc(F)cc1	inactive
O=S(=O)([N-]c1nc2ccccc2nc1-[n+]1ccn(Cc2ccccc2)c1)c1ccc(Br)cc1	inactive
O=C(C[C@H]1C[C@H](C(=O)N2CCCCC2)[C@@]2(CCc3ccccc3)c3[nH]c4cc(-c5ccco5)ccc4c3CCN2C1=O)NCCN1CCOCC1	31.6 µM (active)
O=C(C[C@H]1C[C@H](C(=O)N2CCOCC2)[C@@]2(CCC3CCCC3)c3[nH]c4cc(-c5ccco5)ccc4c3CCN2C1=O)NCCc1ccccn1	35.5 µM (active)
COc1ccc(/C=N/NC(=O)Nc2cccc3nsnc23)cc1	inactive
O=C(Cn1c(SCC(=O)Nc2ccc(F)cc2)nc2ccccc21)NCc1ccccc1Cl	39.8 µM (active)

SMILES	Potency
CCOC(=O)c1cc(C(=O)OCC)c2ccccn2c1=O	inactive
Clc1ccc(C2=NN(c3ccccc3)C(c3ccco3)C2)cc1 (stereo unspecified)	inactive
COc1ccc(OC)c([N+](=O)[O-])c1C(N)=O	inactive
Cc1cc2c(cc1C)NC(CC(=O)Nc1ccccc1)C(=O)N2 (stereo unspecified)	inactive
Cc1ccc(C2=CC(c3ccc(Cl)cc3)n3nc(-c4ccc(C)cc4)nc3N2)cc1 (stereo unspecified)	inactive
Cc1cc(-n2c(=O)c(C#N)cc3c(=O)n4ccccc4nc32)no1	inactive
N#Cc1c2ccc(O)cc2n2ccccc12	inactive
C/C(=N\OCC(=O)Nc1ccccc1C(=O)O)c1cccs1	inactive
O=C(NCc1cccc(F)c1)c1cccc2c1C(=O)c1ccc(N3CCC(Cc4ccccc4)CC3)cc1S2(=O)=O	inactive
O=C(CN1CCN(Cc2ccccc2)CC1)Nc1ccc2c(c1)CCC2	inactive
CS(=O)(=O)c1ccc(Cl)c(NC(=O)CSc2n[nH]c(-c3cccs3)n2)c1	inactive
O=C(O)c1ccc(/N=c2\oc3cc(O)ccc3cc2C(=O)NCc2ccccc2)cc1	inactive
Cc1cc(C)c(C#N)c(SCC(=O)c2ccccc2)n1	inactive
CCN1CCN(c2nc(NCCO)c3ccccc3n2)CC1	inactive
CCOc1ncccc1C(=O)N(CC)CC(=O)NCc1ccc(Cl)cc1	inactive
CCN1CN=C(S)N(c2ccccc2C)C1	inactive
COc1cc(C(=O)NCC(c2ccco2)N2CCCC2)ccc1OCc1ccc(Cl)cc1Cl (stereo unspecified)	35.5 µM (active)
CCC(C)n1c(=N)c(C(=O)NCc2ccco2)cc2c(=O)n3cc(C)ccc3nc21 (stereo unspecified)	inactive
COc1ccc(OC)c(-c2c(C#N)c(N)nc3c2c(=O)nc2sccn23)c1	inactive
O=C(NCCOc1ccccc1Cl)c1cccc2c1C(=O)c1ccc(Cl)cc1S2(=O)=O	35.5 µM (active)
O=C(Cn1ncc(Cl)c(Cl)c1=O)NCC1CCCCC1	31.6 µM (active)
CCCOc1cccc(C2c3c(oc4ccc(F)cc4c3=O)C(=O)N2CCCN2CCOCC2)c1 (stereo unspecified)	inactive
COc1cc(/C=C/C(=O)OCC(=O)Nc2ccc([N+](=O)[O-])cc2)ccc1O	inactive
CCc1ccc(C2=C(C)C(N3CCC(C(=O)Nc4ccc(F)cc4)CC3)=NS2(=O)=O)cc1	39.8 µM (active)
Cc1cccc(N/N=C(\C=O)C(=O)c2ccc(Br)cc2)c1	31.6 µM (active)
COc1ccc(-c2c(C)c3ccc(O)c(CN4CCCCC4C)c3oc2=O)cc1OC (stereo unspecified)	inactive

SMILES	Potency
O=C(C1=C[C@@H](C2CCCCC2)C[C@@H](OCc2ccc(CO)cc2)O1)N1CCN(Cc2ccccc2)CC1	39.8 µM (active)
COc1ccc(Sc2ccc(-c3nc4cnccn4c3NC3CCCCC3)cc2OC)cc1	inactive
N#C/C(=C(/O)COC(=O)CCCNC(=O)c1ccc(Cl)cc1)c1nc2ccccc2[nH]1	25.1 µM (active)
Oc1nc(N2CCOCC2)cc2ccccc12	inactive
CCCc1c(C(=O)N/N=C/c2ccc(OCc3ccc(F)cc3)cc2)nnn1-c1nonc1N	inactive
Cc1cc(/C=C2\NC(=S)NC2=O)c(C)n1-c1cccnc1	inactive
O=C(Nc1ccc2nc3n(c(=O)c2c1)CCCC3)c1cc([N+](=O)[O-])ccc1F	22.4 µM (active)
COc1ccccc1/C=C/C=C1\Oc2c(ccc(O)c2CN(C)C)C1=O	inactive
Cn1cc(CN2CCN(Cc3ccc4c(c3)OCO4)CC2)c(-c2ccccc2F)n1	inactive
CN(C)/C=N/c1nc2nccc(-c3ccccn3)n2n1	inactive
O=C(Cn1ncc(Cl)c(Cl)c1=O)N1CCN(Cc2ccccc2)CC1	39.8 µM (active)
Oc1ccccc1C1SC(c2ccccc2O)SC(c2ccccc2O)S1 (stereo unspecified)	20 µM (active)
CCOCCCn1/c(=N/C(C)=O)c(C(=O)OCC)cc2c(=O)n3ccccc3nc21	inactive
Cn1c(N)c(C(=O)COC(=O)CC(NC(=O)c2ccccc2Cl)c2ccccc2)c(=O)n(C)c1=O (stereo unspecified)	inactive
O=C1OCCN1C(=O)[C@H]1[C@H](c2ccccc2)C(c2cccc(Cl)c2)=NN1c1ccc(Br)cc1	inactive
COc1ccc(S(=O)(=O)N(C)C[C@H]2Oc3c(NC(=O)Nc4ccc(C(F)(F)F)cc4)cccc3C(=O)N([C@H](C)CO)C[C@@H]2C)cc1	22.4 µM (active)
Cc1ccc(Cn2c(=O)c3c(ncn3C)n(C)c2=O)cc1	inactive
O=C1CCCC(O)=C1Sc1cc(Cl)c(Cl)cc1Cl	inactive
CCCCCCc1cc2cc(-c3nnc(-c4ccc(C)cc4)o3)c(=O)oc2cc1O	inactive
Oc1nc(/C=C/c2cccc3ccccc23)nc2ccccc12	inactive
O=C(COC(=O)COc1cccc(C(F)(F)F)c1)Nc1ccc(N2CCOCC2)cc1	inactive
Cc1c(C(=O)c2cccc([N+](=O)[O-])c2)c2ccccn2c1CCC#N	inactive
Cc1cc(/C=C(\C#N)C(=O)Nc2ccccc2F)c(C)[nH]1	inactive
